# PubChem BioAssay (NCI)
# “And” between values parts separate entries of the source, which are not always exact repeats. Identical values can stand only once. This is part of a sample that, as a whole, favours compounds with a hit. Of some 83,000 tested, about 20% had one in any assay.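 Interpretation: 100, growth as untreated; towards 0, rising growth inhibition; 0, no net growth; 0 to -100, cell death. Compounds scoring below 10 were considered active.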 The source made the active and inactive calls.
# Test system: UACC-62 melanoma
# Experiment: NCI-60 one-dose screen, 48 h (100 = growth as untreated, 0 = no growth, -100 = all killed)
# Settings: 10 µM unless noted
row,Compound,growth
1,Clc1c(Cl)c(Cl)c2nn(C3CCCO3)nc2c1Cl (stereo not given),-16.1% [100 µM] (active) and -100% [100 µM] (active)
2,COC(=O)C(=O)C(C(=O)C(=O)Nc1ccccc1OC)c1nc2ccc([N+](=O)[O-])cc2[nH]c1=O (stereo not given),41.9% [100 µM] (inactive) and 22.7% [100 µM] (inactive)
3,COc1ccc2c(c1)N(C(C)=O)CN1C(=O)CCC21 (stereo not given),87.4% [100 µM] (inactive) and 102% [100 µM] (inactive)
4,CCC/C(Cl)=N/OC(=O)Nc1cccc(F)c1,-86.8% [100 µM] (active) and -100% [100 µM] (active)
5,CCO/C=N\C1=C(C#N)SC2=N/C(=C\c3ccc(OC)cc3)C(=O)N21,71.9% [100 µM] (inactive) and 70.7% [100 µM] (inactive)
6,O=C(NC1=NC2C=CC([N+](=O)[O-])=CC2S1)C(=O)Nn1c(=S)[nH]c2ccccc2c1=O (stereo not given),-8.33% [100 µM] (active) and 16.8% [100 µM] (inactive)

# Test system: TK-10 renal
# Experiment: as above
# Settings: 10 µM unless noted
row,Compound,growth
1,N#CC(=S)Nc1ccc(F)cc1,33.9% [100 µM] (inactive) and 8.52% [100 µM] (active)
2,CNc1nc2c(C)ccc3[nH]c(N(C)C)nc3c-2n1,60% [100 µM] (inactive) and 12.5% [100 µM] (inactive)
3,COC(=O)C(Cc1nc2ccccc2[nH]c1=O)C(=O)C(=O)Nc1cc(C(F)(F)F)ccc1Cl (stereo not given),-90.1% [100 µM] (active) and 0.262% [100 µM] (active)
4,CC(C)(C)c1cc(C2COC(=O)COCCOCC(=O)OCCOCCO2)cc(C(C)(C)C)c1O (stereo not given),-69.6% [100 µM] (active) and -100% [100 µM] (active)
5,CC1CC2(OC2C)C(=O)OC2CCN(C)C/C=C(/COC(=O)C1(C)O)C2=O (stereo not given),97.2% [100 µM] (inactive) and 101% [100 µM] (inactive)
6,C=C(CCC(C(=O)O)C1CCC2(C)C3=C(CCC12C)C1(C)CCC(O)C(C)(C)C1CC3)C(C)C (stereo not given),-54.9% [100 µM] (active) and -100% [100 µM] (active)
7,NC(=S)Nc1[nH]c(=S)nc2c1SC1=N/C(=C\c3ccco3)C(=O)N12,75.1% [100 µM] (inactive) and 26.4% [100 µM] (inactive)
8,Cc1cc(N(CCC#N)CCC#N)ccc1/C=N/NC(=O)c1cc(Cl)ccc1O,76.6% [100 µM] (inactive) and 12.3% [100 µM] (inactive)
9,NC1N=C(c2ccc(Cl)cc2)C2=C(N1)c1ccccc1CC2 (stereo not given),76.2% [100 µM] (inactive) and -97.6% [100 µM] (active)
10,CC(=O)C1=C(C)N2C(=NC3=C(CCc4ccccc43)C2c2cccc(Br)c2)S1 (stereo not given),112% [100 µM] (inactive) and 48.5% [100 µM] (inactive)
11,C=C1C(=O)O[C@@H]2C[C@@]3(C)CC(=O)C=C(C)[C@@H]3C[C@H]12,-87.6% [100 µM] (active) and -78.7% [100 µM] (active)
12,CC(C)C1OC(N)=C(C#N)C1(C#N)C#N (stereo not given),62.1% [100 µM] (inactive) and 24.7% [100 µM] (inactive)
13,COc1ccc(/C=C2/NC(=S)N=C2Cl)cc1,92.7% [100 µM] (inactive) and -42.1% [100 µM] (active)
14,CC(C)=CC(O)C/C(C)=C/CC/C(C)=C/CCC1(C)C(CCCO)/C(=C(/C)C=O)CCC1(C)O (stereo not given),49.7% [100 µM] (inactive) and 9.22% [100 µM] (active)
15,Clc1ccc(C2NN=C3c4ccccc4OCC32)cc1 (stereo not given),7.98% [100 µM] (active) and 5.96% [100 µM] (active)
16,COc1ccc(OC)c(N(CN2C(=O)CCC2C(=O)O)C(C)=O)c1 (stereo not given),78.2% [100 µM] (inactive) and 103% [100 µM] (inactive)
17,NC(Cc1ccc(S(=O)(=O)O)cc1)C(=O)NC(Cc1ccc(S(=O)(=O)O)cc1)C(=O)NC(Cc1ccc(S(=O)(=O)O)cc1)C(=O)NC(Cc1ccc(S(=O)(=O)O)cc1)C(=O)O (stereo not given),102% [100 µM] (inactive) and 111% [100 µM] (inactive)
18,CCOC(=O)c1cc(C)nc2c1c(=O)n(-c1ccccc1)c(=O)n2CCCCN1CCN(c2ncccn2)CC1,116% [100 µM] (inactive) and 111% [100 µM] (inactive)
19,COc1ccc(C2c3cc4c(c(OC)c3CC3OCC(=O)C32)OCO4)cc1OC (stereo not given),46.4% [100 µM] (inactive) and -11% [100 µM] (active)
20,CC(C)=CCc1c(OC(=O)c2c(C)cc(O)cc2O)cc(CO)c(CO)c1O,1.66% [100 µM] (active) and -100% [100 µM] (active)

row,Compound,growth
1,COc1cc([C@H]2OC[C@H]3[C@@H]2CO[C@@H]3c2cc(OC)c3c(c2)OCO3)cc(OC)c1OC,33.1% [100 µM] (inactive) and 24.9% [100 µM] (inactive)
2,CCC(c1ccc(N(C)C)cc1)C1NC(=S)NC1=O (stereo not given),47.6% [100 µM] (inactive) and 37.5% [100 µM] (inactive)
3,COc1c2c(c3c(c1OC)c(=O)c1ccccc1n3C)OCO2,74.8% [100 µM] (inactive)
4,COc1cc2c3cc1Oc1c(OC)c(OC)cc4c1C(Cc1ccc(O)c(c1)-c1cc(ccc1OC)CC3N(C)CC2)N(C)CC4 (stereo not given),-41.8% [100 µM] (active) and -97% [100 µM] (active)
5,O[C@H]1[C@H](O)[C@@H](Cn2nnc(-c3ccccc3)c2-c2ccccc2)OCO[C@@H]1Cn1nnc(-c2ccccc2)c1-c1ccccc1,-89.7% [100 µM] (active)
6,C[C@@H]1C[C@](O)([C@@H](C)Cl)C(=O)O[C@@H]2CCN3CC=C(COC(=O)[C@]1(C)O)[C@H]23,66.6% [100 µM] (inactive) and 88% [100 µM] (inactive)
7,CCCCCCSC[C@H](OC(C)=O)[C@@H](OC(C)=O)[C@@H](OC(C)=O)[C@@H](COC(C)=O)OC(C)=O,95.1% [100 µM] (inactive) and 101% [100 µM] (inactive)
8,O=C1NC(N/N=C\C(O)C(O)C(O)C(O)CO)=N/C1=C\c1ccc(Cl)cc1 (stereo not given),47.7% [100 µM] (inactive) and -100% [100 µM] (active)
9,NC(=O)CC1OC(=O)Cc2cc3c(c(O)c21)C(=O)c1c(O)cccc1C3=O (stereo not given),57.5% [100 µM] (inactive)
10,COc1ccc2cc(CN3CCC(C4CCNCC4)CC3)ccc2c1,-89.6% [100 µM] (active) and -100% [100 µM] (active)
11,COc1ccc2cc1Oc1ccc(cc1)C[C@@H]1c3cc(c(OC)cc3CCN1C)Oc1c(OC)c(OC)cc3c1[C@H](C2)N(C)CC3,33.5% [100 µM] (inactive) and -100% [100 µM] (active)
12,OCc1ccccc1OC1OC(CO)C(O)C(O)C1O (stereo not given),97.4% [100 µM] (inactive) and 97.5% [100 µM] (inactive)
13,COc1cc(-c2nc(SC)nc3c2CCc2ccccc2-3)cc(OC)c1OC,41.4% [100 µM] (inactive) and 11% [100 µM] (inactive)
14,Clc1c(Cl)c(Cl)c2nn(C3CCCO3)nc2c1Cl (stereo not given),24.5% [100 µM] (inactive) and -76.8% [100 µM] (active)
15,COC(=O)C(=O)C(C(=O)C(=O)Nc1ccccc1OC)c1nc2ccc([N+](=O)[O-])cc2[nH]c1=O (stereo not given),121% [100 µM] (inactive) and 68% [100 µM] (inactive)
16,COc1ccc2c(c1)N(C(C)=O)CN1C(=O)CCC21 (stereo not given),93% [100 µM] (inactive) and 101% [100 µM] (inactive)
17,CCC/C(Cl)=N/OC(=O)Nc1cccc(F)c1,-100% [100 µM] (active)
18,CCO/C=N\C1=C(C#N)SC2=N/C(=C\c3ccc(OC)cc3)C(=O)N21,92.7% [100 µM] (inactive) and 103% [100 µM] (inactive)
19,O=C(NC1=NC2C=CC([N+](=O)[O-])=CC2S1)C(=O)Nn1c(=S)[nH]c2ccccc2c1=O (stereo not given),7.66% [100 µM] (active) and 13.1% [100 µM] (inactive)
